The record followed here is PubChem BioAssay (Tox21).

Assay [1] can be described thus: qHTS RealTime-Glo MT Cell Viability Assay in HEK293 cells - 0 hour (AID 1224880). Further: top concentration of the series differs between compounds; nearly all actives have a fitted effect of over 45% in size. An outline of the steps:
(§1)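 qHTS format; HEK293 cells with NanoLuc/prosubstrate reagent, 37 C/5% CO2 for 5 h pre-dosing; compounds 23 nL in DMSO; luminescence at each time point reflects viable cells.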
In general terms: Quantitative high-throughput screening tests each substance at several concentrations.

Assay [2] can be described thus: A CellTox Green Cytotoxicity Assay to monitor cytotoxicity in HEK293 cells - 32 hour (AID 1224881). Further: nearly all actives have a fitted effect of over 40% in size. Further: potency means the concentration at half of the fitted maximal effect. An outline of the steps: (§2)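 Each value comes from one timepoint of a single continuous run in which HEK293 cells with CellTox Green were exposed to compound for up to 40 h at 37 C, dye fluorescence rising with cell death.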
Assay [3] can be described thus: A CellTox Green Cytotoxicity Assay to monitor cytotoxicity in HepG2 cells - 0 hour (AID 1224882). Further: nearly all actives have a fitted effect of over 35% in size. Further: potency means the concentration at half of the fitted maximal effect. An outline of the steps: (§3)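 Continuous culture of HepG2 cells with a membrane-impermeant DNA dye; rising fluorescence marks dead cells. Compound exposure lasted up to 40 h at 37 C, with reads every 8 h from 0 h.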
The nature of assay [4]: A CellTox Green Cytotoxicity Assay to monitor cytotoxicity in HepG2 cells - 32 hour (AID 1224883). Further: nearly all actives have a fitted effect of over 50% in size. Further: potency means the concentration at half of the fitted maximal effect. The gist of the method: as §3
Assay [5] is described as follows: qHTS RealTime-Glo MT Cell Viability Assay in HEK293 cells - 24 hour (AID 1224886). Further: nearly all actives have a fitted effect of over 50% in size. Further: potency means the concentration at half of the fitted maximal effect. The gist of the method:
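Nonlytic real-time viability readout: viable cells convert prosubstrate to NanoLuc substrate, giving luminescence proportional to live cell number. HEK293, 600 cells/well, compound added after 5 h, continuous culture at 37 C.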

The nature of assay [6]: qHTS RealTime-Glo MT Cell Viability Assay in HEK293 cells - 8 hour (AID 1224887). Further: nearly all actives have a fitted effect of over 50% in size. Further: potency means the concentration at half of the fitted maximal effect. The gist of the method:
as §1

Assay [7] in a line: A CellTox Green Cytotoxicity Assay to monitor cytotoxicity in HEK293 cells - 16 hour (AID 1224888). Further: nearly all actives have a fitted effect of over 35% in size. Further: potency means the concentration at half of the fitted maximal effect. An outline of the steps:
as §2

Assay [8] in a line: qHTS RealTime-Glo MT Cell Viability Assay in HepG2 cells - 0 hour (AID 1224889). Further: nearly all actives have a fitted effect of over 50% in size. The gist of the method:
(§4)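 Luminescence read-out: viable HepG2 cells reduce a prosubstrate to a NanoLuc substrate, giving a signal proportional to live cell number. Reads taken at 0, 8, 16, 24, 32 and 40 h of compound exposure at 37 C.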

Assay [9] is described as follows: A CellTox Green Cytotoxicity Assay to monitor cytotoxicity in HepG2 cells - 8 hour (AID 1224890). Further: nearly all actives have a fitted effect of over 45% in size. Further: potency means the concentration at half of the fitted maximal effect. The gist of the method: as §3
Assay [10] can be described thus: qHTS assay to identify small molecule antagonists of the estrogen receptor alpha (ER-alpha) signaling pathway using the BG1 cell line in the presence of 0.1 nM 17-beta-estradiol - cell viability counter screen (AID 1259241). Further: nearly all actives have a fitted effect of over 40% in size. An outline of the steps: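 VM7Luc4E2 cells (endogenous ER-alpha, 4×ERE-luciferase), hormone-starved 5 days in charcoal-stripped FBS, were treated with compounds plus 0.1 nM 17beta-estradiol for 22 hr at 37C; viability read in same wells as CellTiter-Fluor live-cell protease fluorescence.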

Assay [11] can be described thus: qHTS assay to identify small molecule antagonists of the androgen receptor (AR) signaling pathway using the MDA cell line in the presence of 0.5 nM R1881 - cell viability counter screen (AID 1259242). Further: nearly all actives have a fitted effect of over 45% in size. An outline of the steps: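 Fluorescence from CellTiter-Fluor, which reports protease activity of live cells, was read 30 min after reagent addition to MDA-kb2 cells that had been incubated 16 hr with compound and 0.5 nM R1881.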

A short description of assay [12]: qHTS assay to identify small molecule phospholipidosis (PLD) inducers (AID 1259344; active means well fitted curve in the direction sought with a large enough effect; an effect the other way counts as inactive or inconclusive). An outline of the steps:
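HepG2 cells grown on collagen I take up LipidTOX Red while exposed to compound for 24 h; after fixation they are imaged at 20x and pit metrics are extracted.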

A short description of assay [13]: qHTS assay to identify small molecule HDAC inhibitors (AID 1259364). Further: top concentration of the series differs between compounds; nearly all actives have a fitted effect of over 45% in size. The gist of the method:
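Endogenous HDAC class I/II activity was measured in wild-type HCT-116 cells by HDAC-Glo luminescence after 2 h compound treatment.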

Assay [14] in a line: qHTS assay to identify small molecule HDAC inhibitors - cell viability counter screen (AID 1259365). The gist of the method:
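Wild-type HCT-116 cells were seeded at 1,500 per well, incubated overnight at 37 C, then exposed to compounds in DMSO for 2hr. Viability was read by CellTiter-Glo luminescence after 30min at room temperature.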

Assay [15] in a line: qHTS assay to identify small molecule agonists of the sonic hedgehog signaling (Shh) pathway - cell viability counter screen (AID 1259366). Further: nearly all actives have a fitted effect of over 50% in size. An outline of the steps: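 NIH/3T3-derived 3T3 Gli1-Luc cells (stable Gli1-responsive firefly luciferase reporter) were seeded, rested 4 hr at 37 C/5% CO2, then exposed to compounds in DMSO for 24 hr; viability was read by CellTiter-Fluor fluorescence in the same wells.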

A short description of assay [16]: qHTS assay to identify small molecule antagonists of the sonic hedgehog signaling (Shh) pathway - cell viability counter screen (AID 1259367). Further: nearly all actives have a fitted effect of over 55% in size. The gist of the method: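 After a 4 hr settling period, 3T3 Gli1-Luc cells were treated with DMSO-dissolved chemicals and conditioned medium, kept 24 hr at 37C in 5% CO2, and assayed for viability by CellTiter-Fluor fluorescence following 1 hr reagent incubation.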

Assay [17] is described as follows: qHTS RealTime-Glo MT Cell Viability Assay in HepG2 cells - 16 hour (AID 1224885). Further: nearly all actives have a fitted effect of over 50% in size. The gist of the method: as §4
In assay [18] the target is Estrogen receptor (Homo sapiens) (UniProt P03372). As to the kind of experiment: qHTS assay to identify small molecule antagonists of the estrogen receptor alpha (ER-alpha) signaling pathway using the BG1 cell line in the presence of 0.1 nM 17-beta-estradiol (AID 1259244). Further: nearly all actives have a fitted effect of over 50% in size. An outline of the steps: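 Quantitative high-throughput screen in VM7Luc4E2 cells: compound plus 0.1 nM E2 (final), 22 h, 37C, 5% CO2; ONE-Glo added, 30 min room temperature, luminescence measured.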
Sequence of Estrogen receptor (Homo sapiens) (P03372 whole entry, looked up): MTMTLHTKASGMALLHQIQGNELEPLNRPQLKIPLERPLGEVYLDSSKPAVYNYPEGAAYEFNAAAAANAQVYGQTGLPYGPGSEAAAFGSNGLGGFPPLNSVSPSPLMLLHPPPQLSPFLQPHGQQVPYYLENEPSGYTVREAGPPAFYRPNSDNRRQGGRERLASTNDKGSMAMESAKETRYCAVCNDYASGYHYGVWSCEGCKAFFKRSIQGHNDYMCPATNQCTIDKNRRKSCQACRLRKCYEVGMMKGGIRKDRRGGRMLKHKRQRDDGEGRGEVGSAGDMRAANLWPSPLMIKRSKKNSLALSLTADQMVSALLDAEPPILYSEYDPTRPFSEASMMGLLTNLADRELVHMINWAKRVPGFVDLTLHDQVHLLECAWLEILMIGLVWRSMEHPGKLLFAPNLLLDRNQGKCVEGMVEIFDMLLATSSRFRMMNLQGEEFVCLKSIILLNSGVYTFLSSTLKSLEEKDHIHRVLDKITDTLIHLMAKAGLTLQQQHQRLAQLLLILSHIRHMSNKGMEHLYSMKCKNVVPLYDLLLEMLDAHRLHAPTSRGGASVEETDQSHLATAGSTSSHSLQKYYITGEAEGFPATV

Assay [19] concerns the target Androgen receptor (Homo sapiens) (UniProt P10275). As to the kind of experiment: qHTS assay to identify small molecule antagonists of the androgen receptor (AR) signaling pathway using the MDA cell line in the presence of 0.5 nM R1881 (AID 1259243). Further: nearly all actives have a fitted effect of over 50% in size. An outline of the steps: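 Inhibition of R1881 (0.5 nM final) induced reporter signal was measured in human MDA-kb2 cells; note the MMTV promoter also responds to GR. Exposure lasted 16 hr at 37C.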

The nature of assay [20]: A CellTox Green Cytotoxicity Assay to monitor cytotoxicity in HEK293 cells - 8 hour (AID 1224884). Further: nearly all actives have a fitted effect of over 35% in size. The gist of the method: as §2

A number with no mark means an inactive call. Results filed as inconclusive are left out. The source made the active and inactive calls. Unless noted, the call rests on the fitted dose curve; in most records, active means well fitted curve in the direction sought with a large enough effect in the repeat runs; inconclusive means weak or mixed curves; inactive means no such curve, though single readings can be large; an effect the other way counts as inactive or inconclusive.

Sequence of Androgen receptor (Homo sapiens) (P10275 whole entry, looked up): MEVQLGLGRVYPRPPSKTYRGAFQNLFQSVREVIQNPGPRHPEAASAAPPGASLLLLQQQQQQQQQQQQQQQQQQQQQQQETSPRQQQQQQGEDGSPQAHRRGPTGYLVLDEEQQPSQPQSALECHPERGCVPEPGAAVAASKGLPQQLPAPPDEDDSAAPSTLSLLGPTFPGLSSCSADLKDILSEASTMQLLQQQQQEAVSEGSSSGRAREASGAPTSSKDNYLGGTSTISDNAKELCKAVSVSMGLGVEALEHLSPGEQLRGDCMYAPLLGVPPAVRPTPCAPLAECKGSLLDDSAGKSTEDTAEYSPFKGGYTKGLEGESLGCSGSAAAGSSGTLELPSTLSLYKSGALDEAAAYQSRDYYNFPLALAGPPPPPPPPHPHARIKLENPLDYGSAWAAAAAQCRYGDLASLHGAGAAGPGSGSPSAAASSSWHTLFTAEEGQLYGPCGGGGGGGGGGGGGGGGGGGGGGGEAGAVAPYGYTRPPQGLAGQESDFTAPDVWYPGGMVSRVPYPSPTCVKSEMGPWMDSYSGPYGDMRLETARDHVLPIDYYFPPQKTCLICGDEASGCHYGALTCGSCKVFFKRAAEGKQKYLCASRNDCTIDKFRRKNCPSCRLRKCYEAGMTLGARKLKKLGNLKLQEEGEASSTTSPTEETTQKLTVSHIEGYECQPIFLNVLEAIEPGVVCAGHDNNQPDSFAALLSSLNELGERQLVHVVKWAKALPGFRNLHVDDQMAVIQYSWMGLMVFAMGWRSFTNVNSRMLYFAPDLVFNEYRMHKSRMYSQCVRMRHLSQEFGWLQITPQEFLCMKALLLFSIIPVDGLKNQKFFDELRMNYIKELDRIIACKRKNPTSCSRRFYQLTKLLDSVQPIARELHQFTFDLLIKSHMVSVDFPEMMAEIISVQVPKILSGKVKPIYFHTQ

As to `CC1=C(C)C(=O)C(CCCCC#CCCCC#CCO)=C(C)C1=O`, the Potency result in [1], in assay [2], in assay [3], in [4], in assay [7] and in assay [8] was “inactive” in each case. Moreover, the Potency entry in assay [9], in [10], in [11], in assay [12], in assay [13] and in assay [15] was “inactive” throughout. For the same compound, the Potency result in [16] is “inactive”. For the same compound, the Potency in assay [5] was 0.601 µM (active); in [6], 0.535 µM (active). In addition, the call in assay [14] was inactive.
`COc1ccc(C(=O)c2ccc(C)cc2)c(O)c1`: the Potency entry in assay [1], in assay [2], in assay [3], in assay [4], in assay [7] and in assay [8] was “inactive” throughout. In addition, the Potency entry in assay [9], in assay [10], in assay [11], in assay [18], in assay [12] and in assay [15] was “inactive” in each case. In addition, the Potency entry in assay [16] is “inactive”. For the same compound, in assay [17], the compound was called inactive.
As for `CCCCCCCCCCCCCCCCN`, the Potency entry in assay [1], in assay [5], in assay [6], in assay [8], in [10] and in assay [11] was “inactive” each time. In addition, the Potency result in [18], in assay [12], in assay [13], in assay [15] and in assay [16] was “inactive” throughout. The Potency in assay [2] is 16.9 µM (active); in [3], 21.3 µM (active); in [4], 23.9 µM (active); in assay [7] it was 19 µM (active); in assay [9] it was 21.3 µM (active). Besides, the outcome in assay [17] and in assay [14] was inactive.
Take `O=C(OCCN1CCOCC1)c1cccnc1Nc1cccc(C(F)(F)F)c1`: the Potency result in [1], in [2], in assay [3], in assay [4], in assay [6] and in assay [7] was “inactive” in each case. Further, the Potency result in [8], in assay [9], in assay [10], in [11], in assay [18] and in assay [13] was “inactive” each time. Moreover, the Potency result in [15] was “inactive”. The compound was classed as inactive in [17] and in assay [14].
Regarding `O=C(c1ccco1)N1CCNCC1`, the Potency entry in assay [1], in assay [2], in [3], in [4], in [5] and in [6] was “inactive” in each case. Also, the Potency result in [8], in [9], in [10], in assay [19], in assay [18] and in assay [13] was “inactive” throughout. The Potency entry in assay [15] and in assay [16] was “inactive” throughout. The outcome in assay [17] was inactive.
In the case of `CCc1ccc2c(c1)C(=O)c1ccccc1C2=O`, the Potency entry in assay [1], in [2], in assay [3], in assay [4], in assay [5] and in assay [6] was “inactive” in each case. The Potency result in assay [7], in [8], in [9], in assay [10], in assay [11] and in assay [18] was “inactive” throughout. Besides, the Potency result in [15] and in assay [16] was “inactive” throughout. For the same compound, the call in assay [17] and in assay [14] was inactive.
As for `CCC(C)C1N=C(C)C(C)S1` (stereo unspecified), the Potency entry in [1], in [2], in assay [3], in assay [4], in assay [5] and in assay [6] was “inactive” each time. The Potency result in assay [7], in assay [8], in assay [9], in assay [10], in assay [11] and in [13] was “inactive” each time. In addition, the Potency entry in assay [15] and in [16] was “inactive” throughout. Also, the outcome in [17] and in [14] was inactive.
On to `O=[N+]([O-])c1cccc(I)c1`, for which the Potency entry in assay [1], in assay [3], in assay [4], in assay [20], in [5] and in assay [6] was “inactive” throughout. Besides, the Potency entry in [7], in assay [8], in assay [9], in assay [10], in assay [11] and in assay [13] was “inactive” each time. Further, the Potency entry in assay [15] and in [16] was “inactive” each time. The outcome in [17] and in assay [14] was inactive.
Take `COc1ccc(C(=O)Nc2ccccc2)cc1[N+](=O)[O-]`: the Potency entry in assay [1], in assay [3], in assay [4], in assay [20], in assay [8] and in [9] was “inactive” throughout. Moreover, the Potency entry in assay [10], in assay [15] and in assay [16] was “inactive” each time. In addition, the Potency in assay [5] and in assay [6] was 24.7 µM (active) throughout.
As to `CC(C)(Cc1c[nH]c2ccccc12)NCC(O)COc1ccccc1C#N` (stereo unspecified), the Potency result in assay [1], in assay [2], in assay [3], in assay [20], in assay [7] and in assay [8] was “inactive” throughout. The Potency result in [9], in [10], in [13] and in [16] was “inactive” each time. Also, the compound was called inactive in [17] and in assay [14]. In addition, the Potency is 9.52 µM (active) in assay [5] and 7.56 µM (active) in assay [6].
For the compound `CCCCCCCCOCCCN`, the Potency result in [2], in assay [3], in assay [4], in [20], in assay [5] and in [6] was “inactive” in each case. The Potency entry in [7], in [9], in assay [10], in [11], in assay [19] and in assay [18] was “inactive” throughout. The Potency entry in assay [13] is “inactive”. For the same compound, the compound was classed as inactive in [17] and in assay [14].
